Reference: the supplement of paper PMC11732987, “Enantioselective OTUD7B fragment discovery through chemoproteomics screening and high-throughput optimisation” (Communications Chemistry, 2025)

Legend:
Test in all cases: log2 ratio of Biotin-Ahx-Ub-VS probe labelling (fragment/DMSO); higher = less target engagement (more negative = stronger competition), active = hit call of the paper (q ≤ 0.05, log2 ratio ≤ -1)
Details in all cases: compound concentration: 200 uM; treatment time: 3 h
[1] = molecular target: T1, ALG13 (UniProt Q9NP73)
T1 sequence (whole entry): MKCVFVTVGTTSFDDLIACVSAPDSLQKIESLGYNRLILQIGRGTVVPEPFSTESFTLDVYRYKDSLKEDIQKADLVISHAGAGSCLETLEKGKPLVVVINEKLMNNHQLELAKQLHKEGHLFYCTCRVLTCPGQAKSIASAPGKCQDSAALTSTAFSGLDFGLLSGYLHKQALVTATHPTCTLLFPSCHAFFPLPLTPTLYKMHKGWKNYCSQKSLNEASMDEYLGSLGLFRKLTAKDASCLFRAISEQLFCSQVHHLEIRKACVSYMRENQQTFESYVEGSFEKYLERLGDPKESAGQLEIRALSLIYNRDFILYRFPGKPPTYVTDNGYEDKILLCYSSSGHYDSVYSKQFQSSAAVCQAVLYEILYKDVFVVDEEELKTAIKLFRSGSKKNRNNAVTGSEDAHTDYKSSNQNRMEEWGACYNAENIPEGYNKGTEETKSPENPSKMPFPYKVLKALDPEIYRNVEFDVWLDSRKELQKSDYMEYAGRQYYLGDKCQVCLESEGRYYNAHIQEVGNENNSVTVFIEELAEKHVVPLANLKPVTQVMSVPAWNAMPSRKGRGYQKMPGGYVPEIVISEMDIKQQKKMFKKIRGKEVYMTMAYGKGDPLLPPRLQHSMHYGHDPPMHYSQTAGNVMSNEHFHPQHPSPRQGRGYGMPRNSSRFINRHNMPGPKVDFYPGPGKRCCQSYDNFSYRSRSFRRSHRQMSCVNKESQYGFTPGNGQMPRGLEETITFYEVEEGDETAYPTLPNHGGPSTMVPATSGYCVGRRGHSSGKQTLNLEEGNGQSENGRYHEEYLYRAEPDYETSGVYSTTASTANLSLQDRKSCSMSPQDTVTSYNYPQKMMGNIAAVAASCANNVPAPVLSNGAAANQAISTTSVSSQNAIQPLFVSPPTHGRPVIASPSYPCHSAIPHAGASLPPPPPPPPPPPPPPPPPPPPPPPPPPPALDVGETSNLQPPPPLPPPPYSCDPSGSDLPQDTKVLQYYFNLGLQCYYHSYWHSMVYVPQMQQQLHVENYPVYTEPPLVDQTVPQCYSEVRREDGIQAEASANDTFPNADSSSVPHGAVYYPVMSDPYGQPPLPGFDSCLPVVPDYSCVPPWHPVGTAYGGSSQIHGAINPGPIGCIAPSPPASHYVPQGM
Outline: (§1)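 HEK293T lysate, 495 µg per sample in Tris/CHAPS/IGEPAL buffer with protease inhibitors, was treated in triplicate with fragment at 200 µM or vehicle for 3 h and then with Biotin-Ahx-Ub-VS at 0.5 µM final for 1 h. Labelled DUBs were NeutrAvidin-enriched, digested with LysC and trypsin, and run by diaPASEF LC-MS/MS. Spectronaut label-free quantities were global-median-normalised, and values are average log2 fragment/vehicle ratios by unpaired t-test on proteins with ≥2 unique peptides.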

[2] = molecular target: ATXN3 (UniProt P54252)
ATXN3, sequence (P54252 whole entry): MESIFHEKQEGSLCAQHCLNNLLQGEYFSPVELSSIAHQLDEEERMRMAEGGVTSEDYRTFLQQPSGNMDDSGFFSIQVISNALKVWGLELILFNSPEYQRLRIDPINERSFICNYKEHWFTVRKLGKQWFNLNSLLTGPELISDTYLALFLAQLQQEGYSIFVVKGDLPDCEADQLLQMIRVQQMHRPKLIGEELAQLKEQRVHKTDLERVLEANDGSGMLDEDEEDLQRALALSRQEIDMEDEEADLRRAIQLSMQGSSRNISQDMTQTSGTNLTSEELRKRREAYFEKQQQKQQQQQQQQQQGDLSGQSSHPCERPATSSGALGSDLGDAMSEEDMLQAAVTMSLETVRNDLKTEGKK
Outline: as §1

[3] = molecular target: T2, BAP1 (UniProt Q92560)
T2 sequence (whole entry): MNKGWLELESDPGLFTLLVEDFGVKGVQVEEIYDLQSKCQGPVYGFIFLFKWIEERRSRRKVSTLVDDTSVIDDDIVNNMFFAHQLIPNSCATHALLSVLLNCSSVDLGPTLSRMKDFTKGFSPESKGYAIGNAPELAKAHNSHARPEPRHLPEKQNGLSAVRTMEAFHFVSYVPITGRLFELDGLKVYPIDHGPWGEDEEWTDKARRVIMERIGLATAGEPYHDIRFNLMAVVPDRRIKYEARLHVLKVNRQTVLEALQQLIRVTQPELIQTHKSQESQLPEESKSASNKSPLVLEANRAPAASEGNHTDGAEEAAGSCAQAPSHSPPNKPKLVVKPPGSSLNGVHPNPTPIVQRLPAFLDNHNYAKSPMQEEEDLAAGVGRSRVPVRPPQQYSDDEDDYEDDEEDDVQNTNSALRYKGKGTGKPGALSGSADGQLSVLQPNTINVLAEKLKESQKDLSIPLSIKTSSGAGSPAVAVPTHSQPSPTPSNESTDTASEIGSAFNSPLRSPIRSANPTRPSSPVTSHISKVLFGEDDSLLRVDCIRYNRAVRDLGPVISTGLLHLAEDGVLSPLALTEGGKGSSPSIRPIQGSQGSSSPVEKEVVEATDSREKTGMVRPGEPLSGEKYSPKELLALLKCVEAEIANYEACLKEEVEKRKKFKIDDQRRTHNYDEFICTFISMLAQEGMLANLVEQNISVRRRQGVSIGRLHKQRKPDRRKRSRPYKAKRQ
Outline: as §1

[4] = molecular target: EIF3F (UniProt O00303)
EIF3F, sequence (O00303 whole entry): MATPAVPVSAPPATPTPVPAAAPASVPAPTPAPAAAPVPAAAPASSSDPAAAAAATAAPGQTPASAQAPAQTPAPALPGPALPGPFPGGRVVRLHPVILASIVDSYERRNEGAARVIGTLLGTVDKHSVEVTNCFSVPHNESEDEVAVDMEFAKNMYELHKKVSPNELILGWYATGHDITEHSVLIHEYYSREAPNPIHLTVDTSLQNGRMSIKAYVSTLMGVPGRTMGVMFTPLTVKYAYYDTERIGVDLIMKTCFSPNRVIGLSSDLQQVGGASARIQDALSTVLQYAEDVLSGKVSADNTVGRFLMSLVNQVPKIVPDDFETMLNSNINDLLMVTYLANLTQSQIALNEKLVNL
Outline: as §1

[5] = molecular target: EIF3H (UniProt O15372)
EIF3H, sequence (O15372 whole entry): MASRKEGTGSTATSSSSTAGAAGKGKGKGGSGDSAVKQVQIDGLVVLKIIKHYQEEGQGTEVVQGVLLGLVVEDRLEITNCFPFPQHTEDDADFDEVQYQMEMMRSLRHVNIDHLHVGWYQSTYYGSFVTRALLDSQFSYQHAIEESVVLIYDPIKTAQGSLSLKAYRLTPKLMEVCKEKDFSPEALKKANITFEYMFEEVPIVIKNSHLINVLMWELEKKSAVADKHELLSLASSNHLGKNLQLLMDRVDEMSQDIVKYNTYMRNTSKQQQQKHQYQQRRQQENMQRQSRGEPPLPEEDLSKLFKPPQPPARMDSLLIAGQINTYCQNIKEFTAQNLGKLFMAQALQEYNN
Outline: as §1

[6] = molecular target: T3, FAM105A (UniProt Q9NUU6)
T3 sequence (whole entry): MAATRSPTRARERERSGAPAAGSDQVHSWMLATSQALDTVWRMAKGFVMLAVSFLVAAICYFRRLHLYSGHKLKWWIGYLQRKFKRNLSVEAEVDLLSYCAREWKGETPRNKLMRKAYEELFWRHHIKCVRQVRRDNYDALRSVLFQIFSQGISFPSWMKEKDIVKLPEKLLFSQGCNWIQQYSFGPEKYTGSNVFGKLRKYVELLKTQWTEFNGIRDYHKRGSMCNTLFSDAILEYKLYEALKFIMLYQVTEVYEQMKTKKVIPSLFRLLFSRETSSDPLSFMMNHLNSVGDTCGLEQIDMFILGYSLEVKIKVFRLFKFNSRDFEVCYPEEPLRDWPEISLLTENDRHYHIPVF
Outline: as §1

[7] = molecular target: OTUB1 (UniProt Q96FW1)
OTUB1, sequence (Q96FW1 whole entry): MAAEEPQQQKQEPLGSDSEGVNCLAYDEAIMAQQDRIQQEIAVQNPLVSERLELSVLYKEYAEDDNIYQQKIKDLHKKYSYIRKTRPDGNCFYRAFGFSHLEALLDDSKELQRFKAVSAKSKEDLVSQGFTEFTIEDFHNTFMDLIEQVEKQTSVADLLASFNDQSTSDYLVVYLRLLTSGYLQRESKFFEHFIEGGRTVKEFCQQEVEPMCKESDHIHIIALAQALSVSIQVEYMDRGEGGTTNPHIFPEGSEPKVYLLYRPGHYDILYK
Outline: as §1

[8] = molecular target: T4, OTUD4 (UniProt Q01804)
T4 sequence (whole entry): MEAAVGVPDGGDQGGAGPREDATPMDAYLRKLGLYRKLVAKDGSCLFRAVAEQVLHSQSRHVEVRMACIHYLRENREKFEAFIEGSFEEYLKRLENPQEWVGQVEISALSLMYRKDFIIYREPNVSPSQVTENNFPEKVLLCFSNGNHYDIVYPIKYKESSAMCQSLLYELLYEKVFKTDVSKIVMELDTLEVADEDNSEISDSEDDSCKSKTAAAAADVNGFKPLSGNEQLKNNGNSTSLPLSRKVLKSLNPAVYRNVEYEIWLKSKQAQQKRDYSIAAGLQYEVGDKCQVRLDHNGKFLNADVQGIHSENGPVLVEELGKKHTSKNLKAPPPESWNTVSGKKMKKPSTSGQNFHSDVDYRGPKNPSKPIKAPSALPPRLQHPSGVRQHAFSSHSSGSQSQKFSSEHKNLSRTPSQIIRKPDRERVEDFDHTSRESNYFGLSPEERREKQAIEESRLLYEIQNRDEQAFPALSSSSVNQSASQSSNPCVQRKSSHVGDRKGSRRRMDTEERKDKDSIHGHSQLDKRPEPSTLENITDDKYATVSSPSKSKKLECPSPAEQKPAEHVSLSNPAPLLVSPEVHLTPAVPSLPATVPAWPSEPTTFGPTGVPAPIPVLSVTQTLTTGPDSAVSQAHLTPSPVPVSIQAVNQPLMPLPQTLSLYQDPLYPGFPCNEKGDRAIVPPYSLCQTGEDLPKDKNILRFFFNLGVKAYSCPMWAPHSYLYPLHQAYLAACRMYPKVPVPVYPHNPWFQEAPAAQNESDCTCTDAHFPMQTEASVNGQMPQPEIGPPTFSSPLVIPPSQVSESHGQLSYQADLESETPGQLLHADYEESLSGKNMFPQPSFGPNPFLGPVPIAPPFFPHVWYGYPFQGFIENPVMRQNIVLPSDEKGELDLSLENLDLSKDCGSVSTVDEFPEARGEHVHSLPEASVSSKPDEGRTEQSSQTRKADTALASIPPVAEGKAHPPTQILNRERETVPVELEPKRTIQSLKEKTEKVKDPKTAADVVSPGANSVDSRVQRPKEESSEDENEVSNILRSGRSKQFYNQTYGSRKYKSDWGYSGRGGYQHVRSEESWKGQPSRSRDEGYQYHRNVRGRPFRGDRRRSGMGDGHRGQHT
Outline: as §1

[9] = molecular target: T5, OTUD5 (UniProt Q96G74)
T5 sequence (whole entry): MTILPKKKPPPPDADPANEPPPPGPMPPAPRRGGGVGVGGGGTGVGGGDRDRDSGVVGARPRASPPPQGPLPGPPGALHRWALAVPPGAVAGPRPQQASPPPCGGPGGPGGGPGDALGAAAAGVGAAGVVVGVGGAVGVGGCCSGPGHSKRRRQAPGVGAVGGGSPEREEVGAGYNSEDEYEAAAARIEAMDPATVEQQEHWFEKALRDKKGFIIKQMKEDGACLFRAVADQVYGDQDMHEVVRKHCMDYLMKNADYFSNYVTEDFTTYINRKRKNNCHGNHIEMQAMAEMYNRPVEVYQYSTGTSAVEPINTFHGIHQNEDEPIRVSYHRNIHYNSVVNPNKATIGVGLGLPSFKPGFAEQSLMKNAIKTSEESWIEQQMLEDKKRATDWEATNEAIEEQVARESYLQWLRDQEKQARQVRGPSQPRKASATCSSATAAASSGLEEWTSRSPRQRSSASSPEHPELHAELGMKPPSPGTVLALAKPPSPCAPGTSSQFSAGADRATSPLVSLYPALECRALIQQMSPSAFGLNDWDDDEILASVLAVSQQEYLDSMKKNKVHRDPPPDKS
Outline: as §1

Measured: log2 ratio of Biotin-Ahx-Ub-VS probe labelling

O=C(CCl)N1CCC(=C(F)CO)C1
inactive: [1] -0.0371 | [2] -0.106 | [3] -0.015 | [4] -0.0747 | [5] -0.169 | [6] -0.0583 | [7] -0.0358 | [8] 0.198 | [9] -0.126
